In PubChem BioAssay:
Unmarked numbers belong to inactive results. No rule for the calls is given here.

The molecules below were run on Aerobactin synthetase IucA (Klebsiella pneumoniae hvKP1) (assay: IucA enzyme inhibition, primary screen, biochemical, Spectrum library (AID 1346200;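 also: 100% = wells without compound and 0% = wells lacking enzyme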)). Conditions: malachite green pyrophosphate, A620, at 8 µM, hits give low values.

Which activity remaining does the source give for C[C@H]1O[C@@H](O[C@H]2[C@@H](O)C[C@H](O[C@H]3[C@@H](O)C[C@H](O[C@H]4CC[C@]5(C)C6C[C@@H](O)[C@]7(C)[C@@H](C8=CC(=O)OC8)CC[C@]7(O)C6CC[C@@H]5C4)O[C@@H]3C)O[C@@H]2C)C[C@H](O)[C@@H]1O (some centres not stated) here?
Its activity remaining is 118%.

With COc1ccc(-c2oc3c(CC=C(C)C)c(O[C@@H]4O[C@H](CO)[C@@H](O)[C@H](O)[C@H]4O)cc(O)c3c(=O)c2O[C@@H]2O[C@@H](C)[C@H](O)[C@@H](O)[C@H]2O)cc1 as the molecule, how does the activity remaining read?
Its activity remaining is 121%.

COc1cc(OC)c2c(=O)c(-c3ccc4c(c3)OCO4)coc2c1 was tested. Which activity remaining did it give?
Its activity remaining is 98%.

For Nc1c2ccccc2nc2ccccc12 (tested in a mixture with another compound), which activity remaining is on record?
Its activity remaining is 112%.

With Cc1occc(=O)c1O as the molecule, how does the activity remaining read?
The activity remaining was 102%.

CC(=O)O[C@H]1CC[C@@]2(C)C(CC[C@]3(C)C2C(=O)C=C2C4[C@@H](C)[C@H](C)CC[C@]4(C(=O)O)CC[C@]23C)C1(C)C (some centres not stated) was tested. Which activity remaining did it give?
The activity remaining was 113%.

How did the activity remaining turn out when CC(C)NCC(O)c1ccc(O)c(O)c1 (configuration not stated) was run?
Its activity remaining is 82.7%.

For O=C(/C=C/c1ccc(O)c(O)c1)O[C@@H]1C[C@](O)(C(=O)O)C[C@@H](O)[C@H]1O, which activity remaining is on record?
Its activity remaining is 103%.

How did the activity remaining turn out when NCC(=O)CCC(=O)O was run?
Its activity remaining is 77.6%.

Which activity remaining does the source give for CC1(C)CCCC2(C)C3C1[C@@H](O)C2(C)C[C@H]3O (some centres not stated) here?
The activity remaining was 105%.

NS(=O)(=O)c1cc2c(cc1Cl)NC(CSCc1ccccc1)=NS2(=O)=O was tested. Which activity remaining did it give?
Its activity remaining is 113%.

Which activity remaining does the source give for CC(C)=CCC/C(C)=C/CC/C(C)=C/CC/C(C)=C/CC/C(C)=C/CC/C(C)=C/CC/C(C)=C/CC/C(C)=C/CC/C(C)=C/CO here?
Its activity remaining is 105%.
